Measurements: PubChem BioAssay (NCATS)
Inconclusive results are not listed. Unmarked numbers belong to inactive results. The call rests on the fitted dose curve; in most records, active means well fitted inhibition curve with a large enough effect; inconclusive means small, poorly fitted or top-dose-only effect; inactive means flat fitted curve, though single readings scatter.
On the % scale 0 is the no-effect control and ±100 the full control effect.

These molecules were tested against Calcium and integrin-binding protein 1 (Homo sapiens) (UniProt Q99828) (assay: Primary qHTS for Identification of Calcium Integrin Binding Protein 1 (CIB1) Competitor (AID 1508620; further: top concentration of the series differs between compounds)). Conditions: CIB1-GST / FITC-alphaIIb peptide fluorescence polarization; series mostly up to 114 µM; activity change, negative = inhibition: at the top concentration.
Sequence of Calcium and integrin-binding protein 1 (Homo sapiens) (Q99828 whole entry, looked up): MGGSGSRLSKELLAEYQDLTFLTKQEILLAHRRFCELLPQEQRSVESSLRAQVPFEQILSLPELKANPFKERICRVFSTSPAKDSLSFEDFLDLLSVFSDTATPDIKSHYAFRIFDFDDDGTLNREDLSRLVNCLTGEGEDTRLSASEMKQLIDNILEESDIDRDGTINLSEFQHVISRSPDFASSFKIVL
How it was run: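 Fluorescence polarization competition: GST-tagged CIB1 (1 uM final) preincubated with compound 15 min at room temperature, then FITC-labelled alphaIIb peptide (100 nM final) added. After 15 min at room temperature, polarization read at Ex 480/Em 540.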
`FC(F)(F)c1cccc(Nc2ccc(CNc3nc(-c4ccccc4C(F)(F)F)nc4ccccc34)cc2)c1` was tested, and the “activity change, negative = inhibition” value was 4.13%. For `COc1cc(F)c(S(=O)(=O)N2CCN(S(=O)(=O)c3ccc(NC(C)=O)cc3)CC2)c(F)c1`, the “activity change, negative = inhibition” value was -4.81%. `O=C1NS(=O)(=O)c2cc3c(cc21)C(=O)NS3(=O)=O` was tested, and the “activity change, negative = inhibition” value was 0.825%. With `Cn1c2ccsc2c2ncn(Cc3ccccc3F)c(=O)c21` the “activity change, negative = inhibition” value was 1.06%. For `CN(Cc1cccs1)c1ncnc2ccc(-c3ccc4cn(C)nc4c3)cc12`, the “activity change, negative = inhibition” value was -5.26%. `Cc1cccc(-n2cnc3cc(C(=O)N4CC(C)CC(C)C4)ccc32)c1` (stereo not given) was tested, and the “activity change, negative = inhibition” value was -1.16%. For `COc1ccc(-c2nnc3n2N=C(c2ccc(OC)c(OC)c2)CS3)cc1`, the “activity change, negative = inhibition” value was -2.27%. `Cc1cc(NC(=O)Nc2nnc(-c3ccncc3)s2)ccc1F` was tested, and the “activity change, negative = inhibition” value was -2.03%. `O=C1CCCC2=C1C1(CCCC1)N=C(Nc1nc3cc4ccccc4cc3o1)N2` was tested, and the “activity change, negative = inhibition” value was -2.54%. `O=C1CCCC2=C1C(c1cccnc1)N=C(Nc1nc3ccccc3o1)N2` (stereo not given) was tested, and the “activity change, negative = inhibition” value was -14.6%. In the case of `O=S(=O)(NC1CCN(S(=O)(=O)c2c(F)cccc2F)C1)c1ccc2c(c1)OCCO2` (stereo not given), the “activity change, negative = inhibition” value is reported as -2.43%. In the case of `Cc1ccnc(NC(=S)N2CCCN(c3cccc(C(F)(F)F)c3)CC2)c1`, the “activity change, negative = inhibition” value is reported as -12.8%. For `Cc1nnc(-c2ccccc2[N+](=O)[O-])n1CCCn1ccnc1`, the “activity change, negative = inhibition” value was 1.14%. `Cc1csc(CNc2ncnc3ccc(-c4cccnc4)cc23)c1` was tested, and the “activity change, negative = inhibition” value was -12.2%. For `Cn1nnnc1Sc1ncnc2scc(-c3ccc(N)cc3)c12`, the “activity change, negative = inhibition” value was 1.53%. For `Cc1cc(C)nc(NC(=S)N2CCN(c3ccc4cnccc4c3)CC2)c1`, the “activity change, negative = inhibition” value was -1.09%. `COc1ccc(OC)c(C2=Nn3c(nnc3-c3ccccc3C)SC2)c1` was tested, and the “activity change, negative = inhibition” value was 2.78%. For `Cc1csc(CNc2ncnc3ccc(-c4ccc5c(c4)OCO5)cc23)c1`, the “activity change, negative = inhibition” value was 5.38%. For `O=C(O)c1ccc(-c2nn3c(=O)cc(N4CCNCC4)nc3s2)cc1`, the “activity change, negative = inhibition” value was -0.465%. In the case of `CCOc1ccc(CCNC(=O)c2cc3sccc3n2C)cc1OCC`, the “activity change, negative = inhibition” value is reported as -3.39%. For `CC(=O)Nc1sc2c(c1-c1ccccc1)CCNC2`, the “activity change, negative = inhibition” value was -2.49%. For `Cc1ccnc(NC(=S)N2CCN(C)CC2)c1`, the “activity change, negative = inhibition” value was 2.32%. With `CC(=O)Nc1ccccc1OC1=N[S+](=O)([O-])c2ccccc21` the “activity change, negative = inhibition” value was 2.47%. With `O=S(=O)(c1ccc2c(c1)OCCO2)N1CCN(S(=O)(=O)c2cccc[n+]2[O-])CC1` the “activity change, negative = inhibition” value was 4.63%. In the case of `CC(=O)Nc1cccc(S(=O)(=O)Nc2ccc(C)c(C)c2)c1`, the “activity change, negative = inhibition” value is reported as 4.3%. `N#Cc1c(-c2ccc(C(=O)c3ccc(O)cc3)cc2)no[n+]1[O-]` was tested, and the “activity change, negative = inhibition” value was -6.28%. With `COc1cccc(CNc2ccc(S(=O)(=O)Nc3cccnc3)cc2)c1O` the “activity change, negative = inhibition” value was -4%. `COc1ccnc(NC(=S)N2CCN(c3ccc(Cl)cc3Cl)CC2)c1` was tested, and the “activity change, negative = inhibition” value was -10.9%. With `Oc1cc(NCc2ccc(Cl)cc2)cc2cccnc12` the “activity change, negative = inhibition” value was 0.389%. For `Oc1c(CNc2ccccc2)cc(COCc2ccccc2)c2cccnc12`, the “activity change, negative = inhibition” value was -1.21%. In the case of `O=C1CCc2cc(S(=O)(=O)Nc3cccnc3)ccc2N1`, the “activity change, negative = inhibition” value is reported as 5.83%. With `Cc1cc(-c2nnc3n2CCCCC3)c(C)n1-c1ccc(C#N)cc1` the “activity change, negative = inhibition” value was 5.4%. `CCOC(=O)c1cccc(-n2cnc(/C=C3\NC(=O)N(CC(=O)OC(C)(C)C)C3=O)c2)c1` was tested, and the “activity change, negative = inhibition” value was 2.05%. In the case of `Cc1ccc(NS(=O)(=O)c2ccc3c(c2)CCC(=O)N3)cc1F`, the “activity change, negative = inhibition” value is reported as 3.19%. For `CC(C)(C)OC(=O)N1CCN(c2ccc(NCc3nnc(-c4ccc(C#N)cc4)o3)cc2)CC1`, the “activity change, negative = inhibition” value was -0.469%. `Cc1cc(C)nc(NC(=S)N2CCN(c3ccc4nccn4c3)CC2)c1` was tested, and the “activity change, negative = inhibition” value was -13.8%. In the case of `Fc1cccc(CNc2ncnc3ccc(-c4ccccc4Cl)cc23)c1`, the “activity change, negative = inhibition” value is reported as 5.69%. With `O=C(Nc1ncc(Cc2ccc(C(F)(F)F)cc2)s1)c1cnc(-c2ccccc2)s1` the “activity change, negative = inhibition” value was 7.75%. In the case of `Cc1ccccc1NS(=O)(=O)c1ccc2c(c1)CCC(=O)N2`, the “activity change, negative = inhibition” value is reported as -2.17%. `Cn1c2cc(Br)sc2c2cnn(Cc3ccccc3F)c(=O)c21` was tested, and the “activity change, negative = inhibition” value was 1.15%.
